# Assay results taken from PMC7862700, “An all-to-all approach to the identification of sequence-specific readers for epigenetic DNA modifications on cytosine”.
# Assays:
# Assay in all cases: DAPPL (digital affinity profiling via proximity ligation, sequencing); 10 mM Tris-HCl pH 7.5, 50 mM NaCl, 1 mM DTT, 4% glycerol, room temperature, 30 min; GST-TFs on glutathione beads, 16-mer random dsDNA library, 0.1% formaldehyde crosslink after washing; high values mean tight binding
# FEV = molecular target: T1, FEV (Homo sapiens, UniProt Q99581 1-238); conditions: protein: recombinant; tags: N-terminal GST; dsDNA, one strand shown
# T1 sequence: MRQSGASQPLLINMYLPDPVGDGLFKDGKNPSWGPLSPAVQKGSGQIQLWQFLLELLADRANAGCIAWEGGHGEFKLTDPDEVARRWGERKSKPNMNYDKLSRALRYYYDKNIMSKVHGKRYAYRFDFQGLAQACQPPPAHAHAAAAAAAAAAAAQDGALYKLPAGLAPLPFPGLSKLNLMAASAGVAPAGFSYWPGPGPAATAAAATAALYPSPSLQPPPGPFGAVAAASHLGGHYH
# In short: (§1)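 Sequencing on an Illumina NextSeq500 followed washing, crosslinking with 0.1% formaldehyde, proximity ligation (BsaI/T4 ligase, 1 h, 37 °C) and PCR amplification of pools that had been incubated for 30 min at room temperature with 200 nmole of a random double-stranded 16-mer DNA library in Tris/NaCl/DTT/glycerol buffer. Each pool held DNA-barcoded human transcription factors, expressed in yeast as GST fusions and captured on glutathione beads, plus a tag-only sample. Binding signal is a hexamer's read frequency for a factor divided by its frequency in the tag-only sample.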
# ETV5 = ETV5 (Homo sapiens, UniProt P41161 1-510); conditions: protein: recombinant; tags: N-terminal GST; dsDNA, one strand shown
# ETV5, sequence (P41161 whole entry): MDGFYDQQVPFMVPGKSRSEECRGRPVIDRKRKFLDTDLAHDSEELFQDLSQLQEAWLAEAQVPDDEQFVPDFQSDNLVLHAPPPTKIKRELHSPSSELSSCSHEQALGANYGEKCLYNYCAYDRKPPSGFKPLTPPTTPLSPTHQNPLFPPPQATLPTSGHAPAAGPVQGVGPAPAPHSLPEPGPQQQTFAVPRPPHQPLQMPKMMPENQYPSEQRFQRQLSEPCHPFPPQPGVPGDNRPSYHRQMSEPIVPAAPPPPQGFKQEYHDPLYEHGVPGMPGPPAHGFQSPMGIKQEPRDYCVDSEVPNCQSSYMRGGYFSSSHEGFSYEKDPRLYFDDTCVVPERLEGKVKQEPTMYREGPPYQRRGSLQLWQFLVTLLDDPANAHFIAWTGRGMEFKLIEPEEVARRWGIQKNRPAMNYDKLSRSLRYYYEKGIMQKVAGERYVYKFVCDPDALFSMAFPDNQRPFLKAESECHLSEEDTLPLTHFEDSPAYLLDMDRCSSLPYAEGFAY
# In short: as §1
# HSF1 = HSF1 (Homo sapiens, UniProt Q00613 1-529); conditions: protein: recombinant; tags: N-terminal GST; chain copies: 3; dsDNA, one strand shown
# HSF1, sequence (Q00613 whole entry): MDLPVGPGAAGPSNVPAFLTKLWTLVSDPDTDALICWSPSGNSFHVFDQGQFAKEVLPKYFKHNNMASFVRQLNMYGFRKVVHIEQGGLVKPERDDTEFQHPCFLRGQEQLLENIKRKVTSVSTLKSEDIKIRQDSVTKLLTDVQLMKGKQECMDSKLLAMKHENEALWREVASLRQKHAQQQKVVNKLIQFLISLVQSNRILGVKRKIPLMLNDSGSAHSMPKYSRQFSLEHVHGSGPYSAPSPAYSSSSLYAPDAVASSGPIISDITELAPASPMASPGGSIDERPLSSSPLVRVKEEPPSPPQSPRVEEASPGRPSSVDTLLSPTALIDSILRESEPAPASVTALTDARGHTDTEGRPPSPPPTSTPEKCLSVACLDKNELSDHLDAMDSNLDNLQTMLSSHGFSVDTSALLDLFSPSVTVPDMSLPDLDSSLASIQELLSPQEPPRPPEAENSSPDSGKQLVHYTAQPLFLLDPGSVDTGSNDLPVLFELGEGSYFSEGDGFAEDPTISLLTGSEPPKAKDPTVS
# In short: as §1
# SPIC = molecular target: T2, SPIC (Homo sapiens, UniProt Q8N5J4 1-248); conditions: protein: recombinant; tags: N-terminal GST; dsDNA, one strand shown
# T2 sequence: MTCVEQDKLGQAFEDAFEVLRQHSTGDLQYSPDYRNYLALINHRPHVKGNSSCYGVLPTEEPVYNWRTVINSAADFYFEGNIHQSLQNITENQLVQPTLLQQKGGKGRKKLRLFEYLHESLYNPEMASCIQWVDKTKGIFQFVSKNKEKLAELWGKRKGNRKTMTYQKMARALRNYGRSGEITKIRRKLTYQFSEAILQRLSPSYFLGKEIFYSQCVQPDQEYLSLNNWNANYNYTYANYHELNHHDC
# In short: as §1
# ELF4 = ELF4 (Homo sapiens, UniProt Q99607 1-663); conditions: protein: recombinant; tags: N-terminal GST; dsDNA, one strand shown
# ELF4, sequence (Q99607 whole entry): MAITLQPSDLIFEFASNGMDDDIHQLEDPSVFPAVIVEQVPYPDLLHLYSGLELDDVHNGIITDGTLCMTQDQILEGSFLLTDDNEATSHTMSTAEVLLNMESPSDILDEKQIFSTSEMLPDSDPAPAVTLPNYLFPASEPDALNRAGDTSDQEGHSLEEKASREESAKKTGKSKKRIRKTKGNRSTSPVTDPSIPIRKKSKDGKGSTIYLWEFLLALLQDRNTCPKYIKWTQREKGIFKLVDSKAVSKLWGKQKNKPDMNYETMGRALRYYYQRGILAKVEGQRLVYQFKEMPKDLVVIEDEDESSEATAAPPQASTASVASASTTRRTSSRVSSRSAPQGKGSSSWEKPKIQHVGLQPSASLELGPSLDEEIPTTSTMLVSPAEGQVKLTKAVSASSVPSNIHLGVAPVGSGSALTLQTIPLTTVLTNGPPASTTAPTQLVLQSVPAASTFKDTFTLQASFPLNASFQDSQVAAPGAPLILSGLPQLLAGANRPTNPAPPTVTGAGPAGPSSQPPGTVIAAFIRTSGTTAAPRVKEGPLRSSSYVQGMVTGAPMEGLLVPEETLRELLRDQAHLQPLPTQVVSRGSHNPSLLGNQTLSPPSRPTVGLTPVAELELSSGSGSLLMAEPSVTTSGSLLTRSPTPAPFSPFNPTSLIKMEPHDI
# In short: as §1
# ELK4 = molecular target: T3, ELK4 (Homo sapiens, UniProt P28324-2 1-405); conditions: protein: recombinant; tags: N-terminal GST; dsDNA, one strand shown
# T3 sequence: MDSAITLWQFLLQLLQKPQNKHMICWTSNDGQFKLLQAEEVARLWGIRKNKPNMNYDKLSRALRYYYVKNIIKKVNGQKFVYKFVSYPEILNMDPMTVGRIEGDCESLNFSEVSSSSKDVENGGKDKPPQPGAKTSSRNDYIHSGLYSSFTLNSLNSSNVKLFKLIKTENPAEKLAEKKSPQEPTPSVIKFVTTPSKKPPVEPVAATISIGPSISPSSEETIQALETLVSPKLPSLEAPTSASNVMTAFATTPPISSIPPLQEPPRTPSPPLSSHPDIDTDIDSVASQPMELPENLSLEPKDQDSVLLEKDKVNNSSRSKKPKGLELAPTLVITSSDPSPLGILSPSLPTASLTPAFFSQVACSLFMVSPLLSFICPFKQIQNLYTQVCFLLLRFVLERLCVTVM
# In short: as §1
# ETV2 = molecular target: T4, ETV2 (Homo sapiens, UniProt O00321 1-342); conditions: protein: recombinant; tags: N-terminal GST; dsDNA, one strand shown
# T4 sequence: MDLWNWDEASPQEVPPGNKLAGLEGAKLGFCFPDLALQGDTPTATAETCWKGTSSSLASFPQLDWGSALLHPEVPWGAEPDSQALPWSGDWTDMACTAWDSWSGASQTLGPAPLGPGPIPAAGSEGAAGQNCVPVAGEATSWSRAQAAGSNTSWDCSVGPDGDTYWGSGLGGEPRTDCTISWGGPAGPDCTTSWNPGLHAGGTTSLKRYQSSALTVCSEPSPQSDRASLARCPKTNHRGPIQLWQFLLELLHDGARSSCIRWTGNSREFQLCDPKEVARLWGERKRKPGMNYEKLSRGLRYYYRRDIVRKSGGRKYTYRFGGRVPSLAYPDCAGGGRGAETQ
# In short: as §1
# ELF3 = molecular target: T5, ELF3 (Homo sapiens, UniProt P78545 1-371); conditions: protein: recombinant; tags: N-terminal GST; dsDNA, one strand shown
# T5 sequence: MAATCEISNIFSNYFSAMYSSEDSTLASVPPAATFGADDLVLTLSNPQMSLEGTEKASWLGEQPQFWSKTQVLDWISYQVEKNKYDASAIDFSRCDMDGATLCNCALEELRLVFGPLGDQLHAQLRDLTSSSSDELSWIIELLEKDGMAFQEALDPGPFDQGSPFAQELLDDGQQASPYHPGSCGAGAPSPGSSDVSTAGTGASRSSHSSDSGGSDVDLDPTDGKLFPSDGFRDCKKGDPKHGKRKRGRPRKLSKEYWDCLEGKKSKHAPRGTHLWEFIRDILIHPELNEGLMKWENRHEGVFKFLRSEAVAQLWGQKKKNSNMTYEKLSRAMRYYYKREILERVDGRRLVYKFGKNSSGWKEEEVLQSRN
# In short: as §1
# CRX = CRX (Homo sapiens, UniProt O43186 1-299); conditions: protein: recombinant; tags: N-terminal GST; dsDNA, one strand shown
# CRX, sequence (O43186 whole entry): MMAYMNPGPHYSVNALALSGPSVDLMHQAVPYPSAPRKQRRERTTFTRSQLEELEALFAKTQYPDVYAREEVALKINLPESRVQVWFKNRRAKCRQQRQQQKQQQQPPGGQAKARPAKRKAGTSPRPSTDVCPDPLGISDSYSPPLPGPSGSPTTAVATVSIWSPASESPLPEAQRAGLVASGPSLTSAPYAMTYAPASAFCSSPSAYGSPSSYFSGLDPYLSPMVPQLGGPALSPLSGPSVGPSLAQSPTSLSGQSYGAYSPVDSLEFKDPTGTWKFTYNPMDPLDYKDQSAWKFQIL
# In short: as §1
# ETV1 = ETV1 (Homo sapiens, UniProt P50549 1-477); conditions: protein: recombinant; tags: N-terminal GST; dsDNA, one strand shown
# ETV1, sequence (P50549 whole entry): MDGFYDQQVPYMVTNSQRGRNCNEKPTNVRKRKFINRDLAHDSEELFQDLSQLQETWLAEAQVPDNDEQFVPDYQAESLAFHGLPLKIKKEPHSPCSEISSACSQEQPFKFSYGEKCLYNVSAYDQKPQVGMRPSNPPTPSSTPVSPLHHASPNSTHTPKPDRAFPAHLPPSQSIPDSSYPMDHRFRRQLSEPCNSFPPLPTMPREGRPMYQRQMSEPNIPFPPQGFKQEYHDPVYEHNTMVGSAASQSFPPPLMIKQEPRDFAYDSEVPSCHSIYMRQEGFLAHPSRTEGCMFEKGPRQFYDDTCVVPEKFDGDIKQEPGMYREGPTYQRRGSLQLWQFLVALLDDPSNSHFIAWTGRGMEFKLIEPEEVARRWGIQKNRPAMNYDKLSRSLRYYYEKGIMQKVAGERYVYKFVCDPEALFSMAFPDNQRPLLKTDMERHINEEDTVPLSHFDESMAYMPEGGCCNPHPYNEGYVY
# In short: as §1
# ERF = molecular target: T6, ERF (Homo sapiens, UniProt P50548 1-548); conditions: protein: recombinant; tags: N-terminal GST; dsDNA, one strand shown
# T6 sequence: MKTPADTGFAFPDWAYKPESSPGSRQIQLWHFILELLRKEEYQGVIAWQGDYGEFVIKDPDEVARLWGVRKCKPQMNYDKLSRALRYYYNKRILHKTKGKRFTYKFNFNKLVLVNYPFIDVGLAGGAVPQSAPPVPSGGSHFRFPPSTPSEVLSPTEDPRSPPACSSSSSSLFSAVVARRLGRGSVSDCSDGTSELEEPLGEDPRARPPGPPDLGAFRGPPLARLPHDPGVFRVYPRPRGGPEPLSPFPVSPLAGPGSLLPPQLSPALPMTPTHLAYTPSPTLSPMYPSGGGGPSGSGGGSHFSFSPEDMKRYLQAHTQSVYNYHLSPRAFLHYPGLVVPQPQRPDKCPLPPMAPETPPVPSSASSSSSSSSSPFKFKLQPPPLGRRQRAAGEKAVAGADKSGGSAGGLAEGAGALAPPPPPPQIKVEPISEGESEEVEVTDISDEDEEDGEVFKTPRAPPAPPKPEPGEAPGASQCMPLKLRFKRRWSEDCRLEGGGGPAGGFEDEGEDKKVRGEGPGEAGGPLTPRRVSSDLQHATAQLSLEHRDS
# In short: as §1
# ETV3L = molecular target: T7, ETV3L (Homo sapiens, UniProt Q6ZN32 1-361); conditions: protein: recombinant; tags: N-terminal GST; dsDNA, one strand shown
# T7 sequence: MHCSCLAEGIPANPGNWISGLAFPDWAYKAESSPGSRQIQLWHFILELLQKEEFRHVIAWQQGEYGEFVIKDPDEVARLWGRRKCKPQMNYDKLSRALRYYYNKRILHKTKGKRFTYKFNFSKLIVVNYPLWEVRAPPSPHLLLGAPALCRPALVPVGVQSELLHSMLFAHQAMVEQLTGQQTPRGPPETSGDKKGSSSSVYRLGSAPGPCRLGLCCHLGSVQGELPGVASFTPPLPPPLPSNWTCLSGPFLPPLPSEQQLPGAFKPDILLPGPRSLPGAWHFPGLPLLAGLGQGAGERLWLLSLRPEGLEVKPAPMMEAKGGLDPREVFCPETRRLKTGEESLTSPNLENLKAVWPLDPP
# In short: as §1
# ETS2 = molecular target: T8, ETS2 (Homo sapiens, UniProt P15036 1-469); conditions: protein: recombinant; tags: N-terminal GST; dsDNA, one strand shown
# T8 sequence: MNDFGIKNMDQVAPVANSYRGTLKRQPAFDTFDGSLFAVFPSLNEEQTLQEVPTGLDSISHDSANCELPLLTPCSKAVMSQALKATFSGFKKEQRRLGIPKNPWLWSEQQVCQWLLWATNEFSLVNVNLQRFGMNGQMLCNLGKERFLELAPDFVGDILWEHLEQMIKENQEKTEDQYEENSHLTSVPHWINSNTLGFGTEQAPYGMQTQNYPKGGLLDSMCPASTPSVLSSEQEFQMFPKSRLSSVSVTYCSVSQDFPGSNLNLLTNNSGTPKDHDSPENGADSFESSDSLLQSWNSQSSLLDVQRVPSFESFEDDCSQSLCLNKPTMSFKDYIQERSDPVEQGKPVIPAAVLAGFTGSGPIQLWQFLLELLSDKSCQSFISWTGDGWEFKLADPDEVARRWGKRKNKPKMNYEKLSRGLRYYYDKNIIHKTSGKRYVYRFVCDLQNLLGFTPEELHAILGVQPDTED
# In short: as §1
# SPDEF = molecular target: T9, SPDEF (Homo sapiens, UniProt O95238 1-335); conditions: protein: recombinant; tags: N-terminal GST; dsDNA, one strand shown
# T9 sequence: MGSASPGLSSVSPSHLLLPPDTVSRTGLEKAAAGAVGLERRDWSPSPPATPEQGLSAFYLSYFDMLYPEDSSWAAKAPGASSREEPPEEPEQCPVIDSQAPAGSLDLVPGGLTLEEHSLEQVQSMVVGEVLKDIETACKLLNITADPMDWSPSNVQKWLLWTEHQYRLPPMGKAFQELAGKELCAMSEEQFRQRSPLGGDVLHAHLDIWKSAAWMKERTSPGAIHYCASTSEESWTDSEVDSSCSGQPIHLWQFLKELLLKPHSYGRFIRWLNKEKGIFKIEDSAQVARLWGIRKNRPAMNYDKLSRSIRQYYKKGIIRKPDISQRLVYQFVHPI
# In short: as §1
# ETV7 = molecular target: T10, ETV7 (Homo sapiens, UniProt Q9Y603 1-341); conditions: protein: recombinant; tags: N-terminal GST; dsDNA, one strand shown
# T10 sequence: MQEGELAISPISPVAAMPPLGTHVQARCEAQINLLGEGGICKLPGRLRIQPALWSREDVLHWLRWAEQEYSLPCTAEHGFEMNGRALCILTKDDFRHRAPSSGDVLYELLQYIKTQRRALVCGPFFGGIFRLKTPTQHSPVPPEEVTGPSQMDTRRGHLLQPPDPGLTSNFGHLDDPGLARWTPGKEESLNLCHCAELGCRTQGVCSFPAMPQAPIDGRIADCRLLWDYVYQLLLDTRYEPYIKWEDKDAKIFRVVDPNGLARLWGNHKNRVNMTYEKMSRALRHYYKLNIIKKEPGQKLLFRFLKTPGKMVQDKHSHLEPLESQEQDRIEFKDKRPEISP
# In short: as §1
# ELF5 = molecular target: T11, ELF5 (Homo sapiens, UniProt Q9UKW6-2 1-255); conditions: protein: recombinant; tags: N-terminal GST; dsDNA, one strand shown
# T11 sequence: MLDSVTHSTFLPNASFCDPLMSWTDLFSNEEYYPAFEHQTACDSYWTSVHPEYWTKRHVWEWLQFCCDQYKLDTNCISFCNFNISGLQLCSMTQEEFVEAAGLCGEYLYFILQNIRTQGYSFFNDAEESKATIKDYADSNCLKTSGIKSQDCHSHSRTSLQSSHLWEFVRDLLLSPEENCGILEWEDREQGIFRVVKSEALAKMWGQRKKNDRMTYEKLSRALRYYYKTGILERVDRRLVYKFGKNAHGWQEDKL
# In short: as §1
# ETV3 = molecular target: T12, ETV3 (Homo sapiens, UniProt P41162-2 1-143); conditions: protein: recombinant; tags: N-terminal GST; dsDNA, one strand shown
# T12 sequence: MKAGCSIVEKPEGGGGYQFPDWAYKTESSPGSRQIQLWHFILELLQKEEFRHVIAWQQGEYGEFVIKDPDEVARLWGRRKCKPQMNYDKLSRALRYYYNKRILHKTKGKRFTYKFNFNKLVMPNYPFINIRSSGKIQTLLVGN
# In short: as §1
# ETV6 = ETV6 (Homo sapiens, UniProt P41212 1-452); conditions: protein: recombinant; tags: N-terminal GST; dsDNA, one strand shown
# ETV6, sequence (P41212 whole entry): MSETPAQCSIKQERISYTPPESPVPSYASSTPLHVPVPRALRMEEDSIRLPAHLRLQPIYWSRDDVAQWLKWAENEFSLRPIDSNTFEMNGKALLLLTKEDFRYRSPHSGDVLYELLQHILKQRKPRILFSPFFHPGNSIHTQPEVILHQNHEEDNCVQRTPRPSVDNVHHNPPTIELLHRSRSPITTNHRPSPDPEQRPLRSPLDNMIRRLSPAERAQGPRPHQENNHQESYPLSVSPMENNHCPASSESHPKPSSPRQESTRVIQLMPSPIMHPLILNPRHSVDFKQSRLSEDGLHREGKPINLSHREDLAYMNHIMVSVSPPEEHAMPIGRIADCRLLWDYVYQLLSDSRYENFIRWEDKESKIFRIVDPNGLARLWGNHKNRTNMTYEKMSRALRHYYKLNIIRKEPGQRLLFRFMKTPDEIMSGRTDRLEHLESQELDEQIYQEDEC
# In short: as §1
sequence,measurement,setting,value
CACTTC,binding signal,FEV,"5.06 fold enrichment (6-mer frequency, TF over GST control)"
same,binding signal,ETV5,"3.62 fold enrichment (6-mer frequency, TF over GST control)"
same,binding signal,HSF1,"1.3 fold enrichment (6-mer frequency, TF over GST control)"
same,binding signal,SPIC,"3.53 fold enrichment (6-mer frequency, TF over GST control)"
same,binding signal,ELF4,"3.48 fold enrichment (6-mer frequency, TF over GST control)"
same,binding signal,ELK4,"3.01 fold enrichment (6-mer frequency, TF over GST control)"
same,binding signal,ETV2,"3.4 fold enrichment (6-mer frequency, TF over GST control)"
same,binding signal,ELF3,"3.05 fold enrichment (6-mer frequency, TF over GST control)"
same,binding signal,CRX,"1.07 fold enrichment (6-mer frequency, TF over GST control)"
same,binding signal,ETV1,"3.73 fold enrichment (6-mer frequency, TF over GST control)"
same,binding signal,ERF,"3.07 fold enrichment (6-mer frequency, TF over GST control)"
same,binding signal,ETV3L,"3.63 fold enrichment (6-mer frequency, TF over GST control)"
same,binding signal,ETS2,"3.66 fold enrichment (6-mer frequency, TF over GST control)"
same,binding signal,SPDEF,"3.55 fold enrichment (6-mer frequency, TF over GST control)"
same,binding signal,ETV7,"3.64 fold enrichment (6-mer frequency, TF over GST control)"
same,binding signal,ELF5,"4.43 fold enrichment (6-mer frequency, TF over GST control)"
same,binding signal,ETV3,"3.65 fold enrichment (6-mer frequency, TF over GST control)"
same,binding signal,ETV6,"4.24 fold enrichment (6-mer frequency, TF over GST control)"
